# ARNT TACC3 PPI = disruptors of human ARNT/TACC3 interaction. AlphaScreen His-ARNT PAS-B/GST-TACC3 binding, luminescence; TACC3 fragment carries E629A point mutation. inhibition, % at 9.99 µM. 0.66% of 390,000 active. AID 623870;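 active = mean inhibition of replicates at least 50% and at least half of replicates each reaching 50%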;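 also: 0% = complete ARNT plus TACC3 wells and 100% = ARNT alone without TACC3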
# hiPSC survival = hiPSC single-cell survival enhancement | ATPlite luminescence; 100% = ROCK inhibitor wells, 0% = DMSO | survival enhancement, % at 20 µM | 0.044% of 360,000 active | AID 602274; in the data active = survival enhancement above about 18%;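 also: cells exposed to compounds for 16 hours before the ATP read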
# ABCB6 inh MLPCN = blocks the human ABCB6 transporter. 0.19% of 360,000 active. K562-ABCB6 porphyrin accumulation, flow cytometry, 1 h; stronger effect = lower value. Q9NP58. AID 602162. fluorescence ratio to DMSO, % at 10 µM;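 active = fluorescence ratio to DMSO below 75%, the collection mean minus 3 SD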;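 also: signal is porphyrin accumulated inside mitochondria; 100% equals median channel fluorescence of DMSO control wells; lower ratio means ABCB6 inhibition with less porphyrin fluorescence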
# Target sequence (Q9NP58 whole entry, looked up): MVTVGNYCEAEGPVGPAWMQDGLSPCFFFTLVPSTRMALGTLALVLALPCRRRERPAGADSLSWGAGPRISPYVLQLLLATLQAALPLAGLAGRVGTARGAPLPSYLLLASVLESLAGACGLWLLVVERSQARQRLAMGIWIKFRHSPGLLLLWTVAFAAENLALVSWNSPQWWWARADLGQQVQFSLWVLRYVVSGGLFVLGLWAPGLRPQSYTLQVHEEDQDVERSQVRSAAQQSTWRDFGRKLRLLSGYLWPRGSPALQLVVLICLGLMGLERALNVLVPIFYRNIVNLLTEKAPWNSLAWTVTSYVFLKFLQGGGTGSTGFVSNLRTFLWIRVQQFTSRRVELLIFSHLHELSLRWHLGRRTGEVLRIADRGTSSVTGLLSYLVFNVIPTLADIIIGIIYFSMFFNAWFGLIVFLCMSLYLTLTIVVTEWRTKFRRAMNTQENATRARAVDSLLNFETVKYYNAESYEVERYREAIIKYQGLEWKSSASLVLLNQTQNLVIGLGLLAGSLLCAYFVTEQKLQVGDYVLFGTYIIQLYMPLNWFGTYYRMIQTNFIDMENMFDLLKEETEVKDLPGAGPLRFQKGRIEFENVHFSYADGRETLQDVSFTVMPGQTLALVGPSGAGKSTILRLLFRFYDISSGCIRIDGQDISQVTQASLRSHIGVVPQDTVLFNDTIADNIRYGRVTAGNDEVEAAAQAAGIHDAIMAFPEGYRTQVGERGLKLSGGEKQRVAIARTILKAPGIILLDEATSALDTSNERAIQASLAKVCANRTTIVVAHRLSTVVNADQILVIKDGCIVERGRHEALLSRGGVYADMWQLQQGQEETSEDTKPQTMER
# CendR NRP1 mod = NRP-1/CendR interaction modulation | O14786 | FAM-RPARPAR peptide binding to NRP-1, fluorescence polarization | inhibition, % at 25 µM | 0.85% of 360,000 active | AID 602438;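 active = inhibition or corrected inhibition above about 18%, plus a signal ratio from 0.5 to 1.5, limit read from the data, passing the limit was not always enough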
# INS-1E GSIS act = primary screen for activators of insulin secretion dependent on glucose, INS-1E cells, GLuc reporter luminescence. 0.61% of 370,000 active. AID 743287. INS-1E GLuc reporter insulin secretion, 2-3 h. activation, % at 16.6 µM;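 active = lowest replicate activation of at least 40%, so every replicate reaches that level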;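 also: 0% = median of neutral control wells and 100% = median of IBMX positive control wells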
# An asterisk follows results filed as active; . = not tested or not shown. Hits are enriched below; roughly 1.8% of the tested compounds scored in any of these assays.
SMILES,ARNT TACC3 PPI,hiPSC survival,ABCB6 inh MLPCN,CendR NRP1 mod,INS-1E GSIS act
Cn1c(-c2ccccc2)cnc1N,58*,-2,98,4,.
O=C(C[C@H]1C=C[C@@H](NC(=O)CC2CC2)[C@@H](CO)O1)NCC(F)(F)F,.,.,.,.,-3
COc1ccc(C(=O)c2ccccc2)cc1,-3,0,108,5,-6
Cc1ccc(CC2S/C(=N/c3ccccn3)NC2=O)cc1 (stereo not given),-7,4,103,12,58*
Cc1ccc(S(=O)(=O)Nc2ccc3c(c2)C(=O)N([C@@H](C)CO)C[C@@H](C)[C@H](CN(C)C(=O)Nc2c(C)noc2C)O3)cc1,-5,.,.,.,-2
COCC(=O)N1CC2(CCN(C(C)=O)CC2)c2c([nH]c3cc(OC)ccc23)[C@@H]1CO,.,.,.,.,-9
C=CCN1C(=O)[C@@]2(O[C@@H](CCO)[C@H]([Si](C)(C)c3ccc(OC)cc3)[C@H]2C)c2cc(NC(C)=O)ccc21,18,.,.,.,.
CCc1nnc(NC(=O)CSc2nc3cc4c(cc3cc2CC)OCCO4)s1,-2,-1,95,-2,49*
CN1CCC(N(C)S(=O)(=O)c2ccc(NC(=O)COc3ccc(Br)cc3Cl)cc2)CC1,1,-1,100,-5,11
COc1ccc(-c2ccc3c(N)c(C(=O)c4ccc(OC)c(OC)c4)sc3n2)cc1,-4,0,111,-53,172*
CC=Cc1ccc2n(c1=O)C[C@H]1[C@H](CO)[C@@H](C(=O)NC3CCC3)[C@@H]2N1C(=O)c1ccccn1 (mixture of isomers),-3,.,.,.,0
CNC[C@H]1OCCCC[C@H](C)Oc2ccc(NC(=O)Nc3ccc(F)cc3)cc2C(=O)N([C@H](C)CO)C[C@H]1C,.,.,.,.,9
CC(C)(C)CC(C)(C)NC(=S)Nc1ccc2nc(-c3ccccn3)c(-c3ccccn3)nc2c1,5,0,144,-80,.
COc1ccc(-c2nn(-c3ccccc3)cc2C(=O)NC(=S)NNC(=O)c2ccncc2)cc1,46*,0,100,-1,3
Cc1cc(C)cc(CC(=O)N2CCC2(C)C(=O)NS(=O)(=O)c2ccccc2)c1 (stereo not given),.,0,97,-5,-1
CCOc1ccc(C(=O)NCC(=O)OCCCC(=O)c2ccc(F)cc2)cc1OCC,-2,-3,94,-5,45*
COc1cccc(-c2ncc3ccccc3c2COC(=O)c2ccc(C(F)(F)F)cc2)c1,-5,-1,89,29*,0
O=C(Nc1nnc(-c2ccccc2)s1)c1cccc(S(=O)(=O)N2CCOCC2)c1,-5,2,92,-7,-22
CC(C)CC(NS(=O)(=O)c1ccccc1S(=O)(=O)NC(CC(C)C)C(=O)O)C(=O)O (stereo not given),-13,4,96,26*,1
CCOc1nc(CC(C)C)c2c(c1C#N)CC(C)(C)OC2,5,1,99,-3,51*
COC(=O)Cn1c(Cc2ccccc2)nc2ccccc21,-15,0,102,4,11
COCCn1c(-c2ccc(SC)cc2)nc2c1c(=O)[nH]c(=O)n2CC(C)C,-4,0,95,-8,4
COCC1CCN(Cc2nc(Cc3ccccc3Cl)no2)CC1,-2,2,102,21*,-10
O=C(O)c1nn(-c2ccc(Cl)cc2)ccc1=O,.,-2,91,19*,.
Cc1cccc(NC2=C(NCCO)C(=O)c3ccccc3C2=O)c1,39*,0,95,-3,70
SMILES,ARNT TACC3 PPI,hiPSC survival,ABCB6 inh MLPCN,CendR NRP1 mod,INS-1E GSIS act
CCN(C[C@H]1N[C@@](CC)(C(=O)OC)[C@H]2C(=O)N(Cc3ccccc3)C(=O)[C@@H]12)S(=O)(=O)c1ccc(OC)cc1,-3,0,108,3,-7
O=c1[nH]c(Nc2ccccc2)cc2cc(Br)ccc12,35,0,102,-16,-6
COc1ccc(CC(=O)N2N=C(c3ccncc3)CC2(O)C(F)(F)F)cc1 (stereo not given),.,29*,97,1,-16
O=C(c1cccc(C(F)(F)F)c1)N1CCCC1,3,3,92,6,-14
Cn1c(=O)n(Cc2ccccc2Br)c2ccccc21,-5,2,100,-2,50*
CC(CCc1ccccc1)NC(=O)COC(=O)C1CCC(C(C)(C)C)CC1 (stereo not given),-7,-1,99,32*,-26

# Screening data deposited in PubChem BioAssay by several laboratories.
